High-throughput results from PubChem.
GRIN3A LBD mod: modulators (binders) of human NR3A ligand-binding domain | NR3A LBD differential scanning fluorimetry, Tm shift; 0% = protein alone, 100% = glycine-bound protein | Tm shift relative to glycine control, % at 25 µM | 340,000 tested, 2.5% active;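 active = melting temperature shift of at least 10% of the positive control shift, at one fixed dose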
HGIII-sPLA2 inh: Blocks human group III sPLA2 activity; AID 743126; inhibition, % at 12.2 µM; Q9NZ20; QFRET BODIPY PC-A2 liposome hydrolysis, fluorescence; 370,000 tested, 0.56% active;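 active = inhibition above mean plus 3 SD of compounds lying within the high and low control bounds, cut at about 19% in these data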;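 also: 0% = median of test compound wells and 100% = no enzyme DMSO wells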
SUMO HTRF inh: SUMOylation inhibition | P63279 | HTRF SUMOylation assay, SAE1/SAE2 + UBC9, in vitro | 290,000 tested, 0.36% active | inhibition, % at 35 µM | AID 2006; in the data active = inhibition above about 50%, passing the limit was not always enough; inconclusive = no clear call, values can overlap the other calls
Target sequence (P63279 whole entry, looked up): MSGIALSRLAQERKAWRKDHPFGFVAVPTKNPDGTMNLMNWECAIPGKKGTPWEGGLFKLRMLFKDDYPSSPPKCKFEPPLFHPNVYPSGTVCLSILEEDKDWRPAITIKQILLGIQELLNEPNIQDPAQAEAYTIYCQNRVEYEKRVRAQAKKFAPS
UBC13 polyUb: blocks human UBC13 polyubiquitin chain formation. TR-FRET. inhibition, % at 20 µM. 330,000 tested, 0.47% active. AID 485273; in the data active = inhibition above about 45%, passing the limit was not always enough; inconclusive = no clear call, values can overlap the other calls
Target sequence (P61088 whole entry, looked up): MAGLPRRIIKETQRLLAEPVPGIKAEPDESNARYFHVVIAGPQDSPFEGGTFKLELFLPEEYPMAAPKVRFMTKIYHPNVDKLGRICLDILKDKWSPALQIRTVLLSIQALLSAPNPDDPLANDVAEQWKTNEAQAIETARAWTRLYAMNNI
Starred values were filed as active, the others as inactive; ? = inconclusive; . = not tested or not shown. An excerpt weighted towards active compounds, which were near 3.3% of everything screened.

SMILES	GRIN3A LBD mod	HGIII-sPLA2 inh	SUMO HTRF inh	UBC13 polyUb
COc1cc(/C=C2\C(=N)N3N=C(S(C)(=O)=O)SC3=NC2=O)cc(OC)c1OCCOc1ccccc1C	33*	-25	8	-16
N#Cc1c(-c2ccccc2)c(-c2ccccc2)nn(CC(=O)NNC(=O)Nc2ccc(Cl)cc2)c1=O	15*	-70	2	1
COc1ccc(-c2noc(C3CCCN(C(=O)Nc4ccc(Cl)cc4)C3)n2)cc1 (configuration not stated)	.	-23	.	.
CCOC(=O)C1=NOC(C(=O)Nc2nccs2)(C(=O)C2CC2)C1 (configuration not stated)	.	1	.	.
O=C(c1ccccc1)n1ccc2ccc(-c3ccc4ccn(C(=O)c5ccccc5)c4c3)cc21	.	-1	.	.
O=C(C[n+]1ccc(-c2nnc3n2CCC3)cc1)c1ccc(Cl)c(Cl)c1	13*	-10	3	0
O=C(CCc1ccccc1)N[C@H]1[C@H](OC(=O)c2ccc3ccccc3n2)CCC[C@@]12C(=O)N(Cc1ccccc1)c1ccccc12	.	-11	.	.
CC(C)C[C@H](NC1(C(=O)NC2CCCCC2)CCC1)C(=O)NCC(c1ccccc1)c1ccccc1	.	1	.	.
Cc1ccc(NS(=O)(=O)c2ccc(N3CCN(c4ccc(O)cc4)CC3)c([N+](=O)[O-])c2)c(C)c1	17*	-25	-18	-13
COC(=O)[C@]12C[C@H](CC(=O)NCc3ccccc3)C(=O)N(Cc3ccco3)C1=C[C@H](C(C)(C)C)O[C@@H]2C	.	-8	.	.
COc1ccc(/C=N/NC(=O)c2nc(Cl)c(Cl)c(N)c2Cl)cc1COc1ccc(F)cc1F	10*	-3	28	-32
O=S1(=O)C=CCN1Cc1cn(Cc2ccc(Cl)cc2)nn1	.	1	.	.
COC(=O)[C@]12C[C@H](CC(=O)NCc3ccc(OC)c(OC)c3)C(=O)N(Cc3cccc4ccccc34)C1=C[C@H](C1CCCC1)O[C@@H]2C	.	-9	.	.
COC(=O)[C@]12C[C@H](CC(=O)NCC3CCCCC3)C(=O)N(Cc3cccc4ccccc34)C1=C[C@H](C(C)(C)C)O[C@@H]2C	.	-3	.	.
Cc1cc(OCc2cc(C(=O)N3CCCCCC3)no2)cc(C)c1Cl	11*	-11	24	-7
Cc1cc(C)n2c3c(c(C#N)c2n1)CCCC3	-4	6	14	5
Cc1ccc(-n2c(C)cc(/C=N/NC(=O)c3ccncc3)c2C)cc1	-2	3	8	-3
CCN(C(=O)[C@@H](C)[C@@H](O)c1ccc2ccccc2c1)c1ccccc1	.	-1	.	.
C=CCN(CC#Cc1ccccc1)Cc1ccc(OC)cc1OC	.	3	.	.
CN[C@H]1C[C@H]2c3[nH]c4cccc(-c5cccc(C)c5)c4c3CCN2C(=O)[C@H]1[C@H](C)O	.	-2	.	.
Cn1c(C(=O)Nc2ccccc2)cc2sccc21	22*	2	-7	2
COc1cccc(Nc2nc(-c3ccc(O)cc3)cs2)c1	23*	-30	9	10
O=C(c1cccs1)n1ccc2ccc(-c3ccc4ccn(C(=O)c5cccs5)c4c3)cc21	.	0	.	.
CCOC(=O)c1c(NC(=O)C2CC2)sc(C)c1CC	11*	2	-1	-5
COc1ccc(/C=N/Nc2nc(N)cc(Cl)n2)cc1OC	12*	0	20	22
SMILES	GRIN3A LBD mod	HGIII-sPLA2 inh	SUMO HTRF inh	UBC13 polyUb
O=C1/C(=C\c2cc(Br)cc(Br)c2O)SC(=S)N1Cc1ccccc1	-2	.	59*	-55
O=C(O)c1cccc(NC(=O)c2cn(-c3ccccc3)nc2-c2ccncc2)c1	0	-6	10	3
CN(c1ccc(OCc2nnc(-c3ccccc3)o2)cc1)S(=O)(=O)c1ccccc1	20*	-22	-3	0
Cc1nc2ccc(NC(=O)c3sccc3C)cc2s1	32*	0	-6	8
Fc1ccc(/C=N/NC(=S)Nc2cccnc2)cc1	1	13	12	4
CC[C@@H](OP(=O)(O)[C@@H](C)N)C(=O)O	.	5	.	.
c1ccc(-c2cc(-c3ccncc3)nc3ccc4ccccc4c23)cc1	22*	0	4	9
COc1ccc(/C=C/c2nc(N)nc(-c3ccccc3O)n2)cc1OC	28*	8	-20	16
O=C(Nc1cccc(Cl)c1)O/N=C\c1ccncc1	-1	4	27	1
CC(CNc1ccc(Cl)cc1)(CNc1ccc(Cl)cc1)[N+](=O)[O-]	25*	-4	.	.
Cc1ccc(-c2csc3nc4c5ccccc5c(NCCCN5CCOCC5)nn4c(=O)c23)cc1	.	.	6	56*
Cc1ccc(-c2cc(C(=O)N/N=C/c3ccco3)n[nH]2)s1	5	2	63*	-4
Cc1nn(-c2ccccc2)c2sc(C(=O)N3CCC4(CC3)OCCO4)cc12	.	11	.	.
CNc1oc(/C=C/c2cccc(OC)c2)nc1C#N	23*	.	36	22
S=C(Nc1ccc(Oc2ccccc2)cc1)NC1CCCCCC1	11*	-7	-18	.
Fc1ccc(NC(=S)Nc2cccc(Cl)c2)cc1	13*	-1	0	-1
COc1cccc(-c2nc(C#N)c(N3CCN(C(=O)c4ccco4)CC3)o2)c1	11*	7	-2	16
COC(=O)[C@]12C[C@H](CC(=O)N3CCN(C(=O)c4ccco4)CC3)C(=O)N(Cc3cccc4ccccc34)C1=C[C@H](C(C)(C)C)O[C@@H]2C	.	-8	.	.
Nn1c(SCc2cccc3ccccc23)nnc1-c1n[nH]c2c1CCC2	.	-3	.	.
NC(=O)CC(NC(=O)Cc1cccc2ccccc12)c1ccc(NC2CCCCCC2)c([N+](=O)[O-])c1 (configuration not stated)	-2	-4	61*	-27
Cc1ccc(-c2nnc3n2N=C(c2ccc(-c4ccccc4)cc2)CS3)cc1	.	-10	.	.
COC(=O)C[C@@H]1CC[C@H]2[C@H](COc3ccc(NC(=O)Nc4ccc(C#N)cc4)cc3C(=O)N2C)O1	.	-16	.	.
N#C/C(=C\c1c[nH]c2ccc(Br)cc12)c1ccccn1	22*	-3	0	7
COc1ccc(NC(=O)Nc2ccc3c(c2)C(=O)N([C@H](C)CO)C[C@H](C)[C@@H](CN(C)S(=O)(=O)c2ccc(OC)cc2)O3)cc1	6	-31	.	-12
Cc1ccccc1/C=N/n1c(COc2ccccc2)n[nH]c1=S	8	9	14	1
Cc1ccc(-c2csc(Nc3ccccn3)n2)cc1	-3	-6	-7	15
CCOC(=O)c1c(N)sc2c1CCC1C(=O)N(C3CCCCC3)C(=O)C21 (configuration not stated)	13*	-4	41	-5
Cc1nc2n(c(=O)c1CCN1CCC(c3noc4cc(F)ccc34)CC1)CCCC2	10*	-5	-12	9
CC(=O)Nc1ccc(NC(=O)CSc2nnnn2-c2ccc(F)cc2)cc1	-4	-6	11	0
